Experimental data reported in PubChem BioAssay AID1159580 (chemical genetic matrix, 2015).
The whole screen tested about 5,500 compounds, of which about 2,000 (36%) were called active. Roughly 18% stayed inconclusive and do not appear here. The list shows a part of the results. Values without a mark were called inactive. Rule as the data show it: active = normalized growth mostly below about 0.91 (no sharp cut-off); inconclusive = no clear call, values can overlap the other calls; inactive = mostly above about 0.92.

Experiment: chemical genetic growth profiling, strain panel (AID 1159580);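 also: tested at 20 µM; growth read once vehicle control cultures reached saturation at 30 °C; 1 = growth at the plate median or of vehicle wells; lower values mean less growth of the strain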
Conditions: growth OD
[1] = S. cerevisiae deletion strains, locus YDL101C, strain DUN1, active compounds read low
[2] = S. cerevisiae deletion strains, locus YHR030C, strain SLT2, active compounds read low
[3] = S. cerevisiae deletion strains, locus YGR078C, strain PAC10, active compounds read low
[4] = S. cerevisiae deletion strains, locus YMR263W, strain SAP30, active compounds read low

## OC(c1ccc(C(F)(F)F)cc1)c1cccc(C(F)(F)F)c1 (stereo unspecified)
S. cerevisiae deletion strains, locus YAR019C, strain CDC15, active compounds read low
  normalized growth: 0.972
S. cerevisiae deletion strains, locus YBL105C, strain PKC1, active compounds read low
  normalized growth: 0.973
S. cerevisiae deletion strains, locus YBR135W, strain CKS1, active compounds read low
  normalized growth: 0.973
S. cerevisiae deletion strains, locus YBR136W, strain MEC1, active compounds read low
  normalized growth: 0.967
S. cerevisiae deletion strains, locus YBR160W, strain CDC28, active compounds read low
  normalized growth: 0.969
S. cerevisiae deletion strains, locus YDL017W, strain CDC7, active compounds read low
  normalized growth: 0.964
S. cerevisiae deletion strains, locus YDL028C, strain MPS1, active compounds read low
  normalized growth: 0.974
[1]
  normalized growth: 0.975
S. cerevisiae deletion strains, locus YDL108W, strain KIN28, active compounds read low
  normalized growth: 0.968
S. cerevisiae deletion strains, locus YDL132W, strain cdc53, active compounds read low
  normalized growth: 0.974
S. cerevisiae deletion strains, locus YDL214C, strain PRR2, active compounds read low
  normalized growth: 0.985
S. cerevisiae deletion strains, locus YDR052C, strain DBF4, active compounds read low
  normalized growth: 0.977
S. cerevisiae deletion strains, locus YDR054C, strain cdc34, active compounds read low
  normalized growth: 0.974
S. cerevisiae deletion strains, locus YDR226W, strain ADK1, active compounds read low
  normalized growth: 0.977
S. cerevisiae deletion strains, locus YDR477W, strain SNF1, active compounds read low
  normalized growth: 0.999
S. cerevisiae deletion strains, locus YER123W, strain YCK3, active compounds read low
  normalized growth: 0.945
S. cerevisiae deletion strains, locus YER133W, strain GLC7, active compounds read low
  normalized growth: 0.992
S. cerevisiae deletion strains, locus YFL009W, strain cdc4, active compounds read low
  normalized growth: 0.981
S. cerevisiae deletion strains, locus YFL029C, strain CAK1, active compounds read low
  normalized growth: 0.962
S. cerevisiae deletion strains, locus YFR003C, strain YPI1, active compounds read low
  normalized growth: 0.969
S. cerevisiae deletion strains, locus YFR019W, strain FAB1, active compounds read low
  normalized growth: 1
S. cerevisiae deletion strains, locus YFR028C, strain CDC14, active compounds read low
  normalized growth: 0.975
S. cerevisiae deletion strains, locus YGR040W, strain KSS1, active compounds read low
  normalized growth: 0.984
S. cerevisiae deletion strains, locus YGR052W, strain FMP48, active compounds read low
  normalized growth: 1
S. cerevisiae deletion strains, locus YGR092W, strain DBF2, active compounds read low
  normalized growth: 0.948
[2]
  normalized growth: 0.867
S. cerevisiae deletion strains, locus YHR079C, strain IRE1, active compounds read low
  normalized growth: 0.885
S. cerevisiae deletion strains, locus YHR082C, strain KSP1, active compounds read low
  normalized growth: 1.09
S. cerevisiae deletion strains, locus YHR205W, strain SCH9, active compounds read low
  normalized growth: 0.949
S. cerevisiae deletion strains, locus YIL147C, strain SLN1, active compounds read low
  normalized growth: 0.971
S. cerevisiae deletion strains, locus YJL095W, strain BCK1, active compounds read low
  normalized growth: 0.953
S. cerevisiae deletion strains, locus YJL128C, strain PBS2, active compounds read low
  normalized growth: 0.942
S. cerevisiae deletion strains, locus YJL157C, strain FAR1, active compounds read low
  normalized growth: 1.01
S. cerevisiae deletion strains, locus YJR016C, strain ILV3, active compounds read low
  normalized growth: 0.984
S. cerevisiae deletion strains, locus YJR066W, strain TOR1 (second series), active compounds read low
  normalized growth: 1.04
S. cerevisiae deletion strains, locus YJR066W, strain TOR1, active compounds read low
  normalized growth: 1.05
S. cerevisiae deletion strains, locus YKL048C, strain ELM1, active compounds read low
  normalized growth: 0.977
S. cerevisiae deletion strains, locus YKL067W, strain YNK1, active compounds read low
  normalized growth: 0.992
S. cerevisiae deletion strains, locus YKL101W, strain HSL1, active compounds read low
  normalized growth: 0.97
S. cerevisiae deletion strains, locus YKL193C, strain SDS22, active compounds read low
  normalized growth: 0.973
S. cerevisiae deletion strains, locus YKL203C, strain TOR2, active compounds read low
  normalized growth: 1.02
S. cerevisiae deletion strains, locus YLR113W, strain HOG1, active compounds read low
  normalized growth: 0.789 (active)
S. cerevisiae deletion strains, locus YLR133W, strain CKI1, active compounds read low
  normalized growth: 0.999
S. cerevisiae deletion strains, locus YLR403W, strain SFP1, active compounds read low
  normalized growth: 1.04
S. cerevisiae deletion strains, locus YML070W, strain DAK1, active compounds read low
  normalized growth: 0.96
S. cerevisiae deletion strains, locus YMR001C, strain CDC5, active compounds read low
  normalized growth: 0.973
S. cerevisiae deletion strains, locus YMR205C, strain PFK2 (second series), active compounds read low
  normalized growth: 0.993
S. cerevisiae deletion strains, locus YMR277W, strain FCP1, active compounds read low
  normalized growth: 0.974
S. cerevisiae deletion strains, locus YNL006W, strain LST8, active compounds read low
  normalized growth: 0.966
S. cerevisiae deletion strains, locus YNL020C, strain ARK1, active compounds read low
  normalized growth: 0.998
S. cerevisiae deletion strains, locus YNL161W, strain CBK1, active compounds read low
  normalized growth: 0.984
S. cerevisiae deletion strains, locus YNL183C, strain NPR1, active compounds read low
  normalized growth: 1.01
S. cerevisiae deletion strains, locus YNL207W, strain RIO2, active compounds read low
  normalized growth: 0.978
S. cerevisiae deletion strains, locus YNL222W, strain SSU72, active compounds read low
  normalized growth: 0.973
S. cerevisiae deletion strains, locus YNL307C, strain MCK1 (second series), active compounds read low
  normalized growth: 0.989
S. cerevisiae deletion strains, locus YOL078W, strain AVO1, active compounds read low
  normalized growth: 0.974
S. cerevisiae deletion strains, locus YOL136C, strain PFK27, active compounds read low
  normalized growth: 0.968
S. cerevisiae deletion strains, locus YOR061W, strain CKA2, active compounds read low
  normalized growth: 1
S. cerevisiae deletion strains, locus YOR119C, strain RIO1, active compounds read low
  normalized growth: 1.07
S. cerevisiae deletion strains, locus YOR231W, strain MKK1, active compounds read low
  normalized growth: 0.92
S. cerevisiae deletion strains, locus YOR329C, strain SCD5, active compounds read low
  normalized growth: 0.967
S. cerevisiae deletion strains, locus YPL031C, strain PHO85, active compounds read low
  normalized growth: 0.978
S. cerevisiae deletion strains, locus YPL153C, strain RAD53, active compounds read low
  normalized growth: 0.991
S. cerevisiae deletion strains, locus YPL204W, strain HRR25, active compounds read low
  normalized growth: 0.959
S. cerevisiae deletion strains, locus YPL209C, strain IPL1, active compounds read low
  normalized growth: 0.973
S. cerevisiae deletion strains, locus YPL256C, strain CLN2, active compounds read low
  normalized growth: 0.839 (active)
S. cerevisiae deletion strains, locus YPR025C, strain CCL1, active compounds read low
  normalized growth: 0.968
S. cerevisiae deletion strains, locus YPR106W, strain ISR1, active compounds read low
  normalized growth: 0.99
S. cerevisiae deletion strains, locus YPR111W, strain DBF20, active compounds read low
  normalized growth: 1
S. cerevisiae deletion strains, strain NNK1, active compounds read low
  normalized growth: 0.975
S. cerevisiae deletion strains, strain TSCII, active compounds read low
  normalized growth: 0.975

## O=C(O)CC(CC(=O)O)c1ccc(C(F)(F)F)cc1
S. cerevisiae deletion strains, locus YAL013W, strain DEP1, active compounds read low
  normalized growth: 0.994
S. cerevisiae deletion strains, locus YBR229C, strain ROT2, active compounds read low
  normalized growth: 1
S. cerevisiae deletion strains, locus YCL061C, strain MRC1, active compounds read low
  normalized growth: 0.981
[1]
  normalized growth: 0.999
S. cerevisiae deletion strains, locus YDR150W, strain NUM1, active compounds read low
  normalized growth: 0.938
S. cerevisiae deletion strains, locus YEL061C, strain CIN8, active compounds read low
  normalized growth: 1.01
[3]
  normalized growth: 0.993
S. cerevisiae deletion strains, locus YGR229C, strain SMI1, active compounds read low
  normalized growth: 0.985
[2]
  normalized growth: 1.03
S. cerevisiae deletion strains, locus YHR087W, strain rtc3, active compounds read low
  normalized growth: 1
S. cerevisiae deletion strains, locus YJR043C, strain POL32, active compounds read low
  normalized growth: 0.991
S. cerevisiae deletion strains, locus YJR075W, strain HOC1, active compounds read low
  normalized growth: 0.993
S. cerevisiae deletion strains, locus YKL190W, strain CNB1, active compounds read low
  normalized growth: 1
S. cerevisiae deletion strains, locus YLR039C, strain RIC1, active compounds read low
  normalized growth: 1.02
S. cerevisiae deletion strains, locus YLR058C, strain SHM2 (second series), active compounds read low
  normalized growth: 0.999
S. cerevisiae deletion strains, locus YLR085C, strain ARP6, active compounds read low
  normalized growth: 1.02
S. cerevisiae deletion strains, locus YLR262C, strain YPT6, active compounds read low
  normalized growth: 1.01
S. cerevisiae deletion strains, locus YML094W, strain GIM5, active compounds read low
  normalized growth: 1.02
S. cerevisiae deletion strains, locus YMR219W, strain ESC1, active compounds read low
  normalized growth: 0.999
[4]
  normalized growth: 0.993
S. cerevisiae deletion strains, locus YNL153C, strain GIM3, active compounds read low
  normalized growth: 0.99
S. cerevisiae deletion strains, locus YNL298W, strain CLA4 (second series), active compounds read low
  normalized growth: 1.04
S. cerevisiae deletion strains, locus YNL322C, strain KRE1, active compounds read low
  normalized growth: 1.01
S. cerevisiae deletion strains, locus YNR030W, strain Alg12, active compounds read low
  normalized growth: 1.02
S. cerevisiae deletion strains, locus YPL055C, strain LGE1, active compounds read low
  normalized growth: 0.918
S. cerevisiae deletion strains, locus YPL241C, strain CIN2, active compounds read low
  normalized growth: 1.04
S. cerevisiae deletion strains, locus YPR135W, strain CTF4, active compounds read low
  normalized growth: 0.963
S. cerevisiae strains, strain wild type, active compounds read low
  normalized growth: 0.995

## OC[C@H]1O[C@@H](n2cnc3cncnc32)[C@H](O)[C@@H]1O
S. cerevisiae deletion strains, locus YAL040C, strain CLN3, active compounds read low
  normalized growth: 1.01
S. cerevisiae deletion strains, locus YCL061C, strain MRC1 (second series), active compounds read low
  normalized growth: 1.01
S. cerevisiae deletion strains, locus YDR363W, strain ESC2, active compounds read low
  normalized growth: 1
S. cerevisiae deletion strains, locus YER002W, strain NOP16, active compounds read low
  normalized growth: 1.01
[3]
  normalized growth: 1.03
[4]
  normalized growth: 0.997
S. cerevisiae deletion strains, locus YMR307W, strain GAS1, active compounds read low
  normalized growth: 1
S. cerevisiae deletion strains, locus YNL128W, strain TEP1, active compounds read low
  normalized growth: 1.03
S. cerevisiae deletion strains, locus YNL175C, strain NOP13, active compounds read low
  normalized growth: 1.02
S. cerevisiae deletion strains, locus YNL197C, strain WHI3, active compounds read low
  normalized growth: 1
S. cerevisiae deletion strains, locus YNL224C, strain SQS1, active compounds read low
  normalized growth: 1.02
S. cerevisiae deletion strains, locus YOR083W, strain WHI5 (second series), active compounds read low
  normalized growth: 1.07
